Laboratory results reported in PubChem BioAssay AID463173 (ICCB-Longwood Screening Facility, Harvard Medical School, 2010).
In all, about 52,000 compounds went through this assay and about 1,700 (3.3%) were called active. The entries come from a sample that favours actives as a whole. Values without a mark were called inactive. Rule as the data show it: active = survival mostly below about 52% (no sharp cut-off); inactive = mostly above about 56%.

system: Wild type; assay: S. aureus survival, RN4220 and DeltatarO strains – OD600, teichoic acid synthesis inhibitors, primary screen (AID 463173); settings: S. aureus RN4220 wild type/DeltatarO growth, OD600, 18 h, active compounds read low, screened at 18.75 µg/mL (by protocol)

Compound	survival
Cc1ccc(C(=O)Nc2nc(-c3nnn(-c4cccc(C(F)(F)F)c4)c3C)ns2)cc1	75%
CCOC(=O)C1CCC(CN(Cc2cccc(Br)c2)S(=O)(=O)c2ccc(Cl)cc2)CC1 (stereo not drawn)	90%
COc1ccc(-c2nc(SCC(=O)Nc3ccccc3)c(-c3ccc(F)cc3)[nH]2)cc1OC	58%
CCOC(=O)c1noc2ncn(CC(=O)Nc3cc(Cl)ccc3OC)c(=O)c12	76%
CCc1ccc(-n2nnc(-c3nsc(NC(=O)c4ccccc4Cl)n3)c2C)cc1	12% (active)
CCOC(=O)c1ccc(N2C(=O)c3n[nH]c(-c4ccco4)c3C2c2ccc(C)cc2)cc1 (stereo not drawn)	32%
Cc1cc(C)cc(-n2c(SCC(=O)N3CCCCC3)nc3c([nH]c4ccccc43)c2=O)c1	78%
Cc1cc(Cl)ccc1NC(=O)CN1C(=O)CSc2ccc(S(=O)(=O)N(C)C)cc21	68%
Fc1ccc(NCc2ccccc2-c2nnc(-c3ccccc3Cl)o2)cc1	89%
CCC(C)NC(=O)CSc1nc2n[nH]c(C)c2c(=N)n1-c1cc(Cl)ccc1C (stereo not drawn)	72%
Cc1cccc(N2CCN(C(c3ccccc3)c3nnc(-c4ccccc4Cl)o3)CC2)c1C (stereo not drawn)	52%
O=C(CCSCc1ccccc1Cl)N1CCN(c2cccc(Cl)c2)CC1	75%
CCOc1ccc(C(=O)Nc2nnc(SCc3cc(=O)n4ccccc4n3)s2)cc1	69%
Cn1cccc1-c1cc2n(n1)CCC(=O)N2CC(=O)Nc1ccc(F)cc1Cl	63%
CC1CCN(c2nc3c(-c4cccc(Br)c4)nnn3c3ccccc23)CC1	85%
CCc1ccc(C2c3c(-c4cc(C)ccc4O)n[nH]c3C(=O)N2Cc2cccnc2)cc1 (stereo not drawn)	74%
COc1ccccc1N1CCN(S(=O)(=O)c2c(C)nc3sc(C)c(C)n3c2=O)CC1	85%
COc1ccc(-c2nc3sc(CCNC(=O)C(=O)Nc4ccc(C)c(C)c4)c(C)n3n2)cc1	117%
COc1ccc(CNCCC(c2ccc(C)cc2)c2ccco2)cc1 (stereo not drawn)	72%
COc1cccc(NC(=O)NCc2ccc3c(c2)CCN3C(=O)c2ccccc2)c1	64%
Cc1ccc2cccc(NC(=O)C(C)Oc3ccc(Cl)cc3Cl)c2n1 (stereo not drawn)	-9% (active)
Cc1cccc(NC(=O)CSc2nc3ccccc3nc2N2CCC(C)CC2)c1	-9% (active)
Cc1ccc(CNC(=O)CSCc2nc(-c3cccc(C)c3)oc2C)cc1	-1% (active)
CCOc1ccc(NC(=O)CSc2nnc3scc(-c4ccccc4)n23)cc1	48%
O=C(/C=C/c1ccccc1)N1CCN(CCN2C(=O)C3C4C=CC(C4)C3C2=O)CC1 (stereo not drawn)	124%

Compound	survival
COc1ccc(CCNC(=O)c2ccc3c(c2)nc2n3CCOC2)cc1OC	-4% (active)
O=C(CCn1ccc2cc(S(=O)(=O)N3CCCC3)ccc21)NCc1ccccc1F	83%
CCC(C)NC(=O)c1sc2nc(C)c(C(=O)Nc3ccc(Cl)cc3)c(-c3ccc(Br)cc3)c2c1N (stereo not drawn)	106%
Cc1cccc(OC(=O)c2cc(-c3ccc(Cl)cc3)on2)c1C	116%
COc1ccccc1-c1nc(S(=O)(=O)c2ccc(Cl)cc2)c(N2CCCCCC2)o1	70%
O=C(CSc1nc2cc3ccccc3cc2[nH]1)Nc1ccc(F)cc1	76%
COC(=O)c1c(NC(=O)COc2ccc(Cl)cc2C)sc2c1CCCCC2	83%
COC(=O)c1ccc(Cl)cc1NC(=O)NC(C)c1c(-n2cccc2)sc(C)c1C (stereo not drawn)	12% (active)
Cc1cc(C)c(NS(=O)(=O)c2ccc3c(c2)NC(=O)CCS3)c(C)c1	60%
O=S(=O)(Nc1ccc(-c2ccc(N3CCCC3)nn2)cc1)c1ccc(C(F)(F)F)cc1	64%
Cc1cccc(CN2C(=O)c3ccccc3Sc3ccc(C(=O)NCc4ccco4)cc32)c1	75%
O=[N+]([O-])c1ccc(S(=O)(=O)N2CCn3cccc3C2c2ccccc2F)cc1 (stereo not drawn)	132%
Cc1cc(C)cc(NC(c2cccc(Cl)c2)c2nnc(-c3ccccc3)o2)c1 (stereo not drawn)	91%
Cc1ccc(Nc2c(-c3ccc(C)cc3)nc3ccc(C)cn23)cc1	121%
COc1ccc(NC(=O)C2CCC(CNS(=O)(=O)c3cccc4nsnc34)CC2)cc1OC (stereo not drawn)	87%
CC(=O)c1ccc(NC(=O)C2CCN(S(=O)(=O)c3ccc4c(c3)CCCN4C(=O)C3CCC3)CC2)cc1	74%
CCN(CC)C(=O)c1sc2c(c1C)c(=O)n(-c1ccc(Cl)c(Cl)c1)c(=O)n2Cc1cc(=O)n2ccccc2n1	118%
CN(CC(=O)NCc1ccccc1)S(=O)(=O)c1ccc2[nH]c3c(c2c1)CCCC3	72%
CC(C)(C)C(=O)NCC(c1ccc2c(c1)OCO2)N1CCOCC1 (stereo not drawn)	-2% (active)
Cc1ccc(C(c2sc3nc(-c4ccco4)nn3c2O)N2CCN(Cc3ccccc3)CC2)cc1 (stereo not drawn)	121%
Cc1ccc(C)c(Cn2c(C(C)NC(=O)c3ccccc3)nc3ccccc32)c1 (stereo not drawn)	88%
CC(=O)Nc1ccc(NC(=O)CCS(=O)(=O)c2ccc3c(c2)CC(=O)N3C)cc1	66%
CC(=O)c1ccc(NS(=O)(=O)c2ccc3[nH]c4c(c3c2)CCCC4)cc1	84%
CC(C)N(Cc1ccccc1)C(=O)CN1C(=O)CSc2ccc(S(=O)(=O)N3CCCC3)cc21	100%
CC(C)CC(=O)NCC(c1ccc2c(c1)OCO2)N1CCN(c2ccccc2)CC1 (stereo not drawn)	77%

Compound	survival
Cc1nn2c(C)c(C(=O)NCc3ccc(OC(C)C)cc3)cnc2c1-c1ccc(F)cc1	76%
COc1cc(NS(=O)(=O)c2cnc(N)nc2)cc(OC)c1	64%
COc1cc(Nc2nc(-c3ccc(OC)c(OC)c3)nc3ccccc23)cc(OC)c1	0% (active)
COc1ccc(NC(=O)C2CCCN(S(=O)(=O)c3c(C)[nH]c(=O)[nH]c3=O)C2)cc1OC (stereo not drawn)	130%
CCC(Oc1ccccc1-c1nnc(-c2ccccc2)o1)C(=O)Nc1ccc(C(C)=O)cc1 (stereo not drawn)	118%
CC(=O)c1cccc(Nc2nc(-c3cccc(C)c3)nc3ccccc23)c1	31%
CC(NC(=O)CN1C(=O)c2cccnc2Oc2ccc(Cl)cc21)c1ccccc1 (stereo not drawn)	74%
Cc1ccccc1CN1c2ccccc2-c2nc(SCC(=O)NCCc3ccccc3)ncc2S1(=O)=O	53%
CC(C)(C)NC(=O)C1CC(=O)OC1(C)C (stereo not drawn)	107%
Cc1cccc(NC(=O)c2c(NC(=O)c3ccccc3)sc3c2CCCC3)c1	82%
O=C(NCCCN1CCCCC1)c1cc(Sc2ccc(Cl)cc2)nc2ccccc12	-1% (active)
O=C(O)CN1C(=O)/C(=N\N2C(=O)CSC2=S)c2ccccc21	90%
Cc1ccc(N2CCN(S(=O)(=O)c3ccc(-n4cnnn4)cc3)CC2)c(C)c1	97%
Cc1cccc(C(=O)Nc2cccc(OCc3cc(=O)n4cccc(C)c4n3)c2)c1	76%
COc1ccc(N=Nc2c(N)n[nH]c2N)cc1	2% (active)
O=C(Nc1ccc2c(c1)N(C1CCCC1)C(=O)c1ccccc1S2)c1ccccc1	75%
O=S(=O)(c1ccc(Br)cc1)N1CCn2cccc2C1c1ccc(Br)cc1 (stereo not drawn)	65%
CCN(CC)C(=O)c1c(NC(=O)c2ccccc2F)sc2c1CCC(C(C)(C)C)C2 (stereo not drawn)	-3% (active)
Cc1cccc(C(=O)Nc2sc3c(c2C(=O)Nc2ccccc2)CCC3)c1	67%
CCc1nn(CC(=O)NCCc2ccc(OC)c(OC)c2)c(=O)c2cc3occc3n12	147%
CCc1ccc(NC(=O)CSc2nc3c(sc4ccccc43)c(=O)n2CCCOC(C)C)cc1	80%
CC(=O)Oc1cn(C(C)=O)c2ccccc12	84%
Cc1nc2nc(SCC(=O)NCc3ccccc3)nn2c(C)c1Cc1ccccc1	0% (active)
COC(=O)c1cc(S(=O)(=O)N2CCN(c3ccc(OC)cc3)CC2)c[nH]1	85%
CCn1c(N2CCN(C(=O)Nc3ccc(Cl)c(C(F)(F)F)c3)CC2)nc2ccccc21	0% (active)

Compound	survival
Cc1cccc(NC(=O)c2oc3ccccc3c2NC(=O)c2cc(=O)c3cc(Cl)ccc3o2)c1	85%
Cc1c(C(=O)Nc2ccccc2Br)oc2ccc(S(=O)(=O)N3CCOCC3)cc12	113%
CCN(C(=O)CSc1nnc(-c2ccc(Cl)cc2)o1)c1ccccc1	66%
COc1ccccc1CNC(=O)CCC(=O)N1CC2CCCN2c2ccccc21 (stereo not drawn)	80%
O=C(O)CCC(=O)NC(c1ccccc1)c1ccccc1	108%
COc1ccc(Cc2nc3ccccc3n2Cc2ccccc2C)cc1	1% (active)
CCOc1ccc(C(=O)N(Cc2nc(-c3cccc(C)c3)no2)C(C)C)cc1	2% (active)
Cc1ccc(C)c(N2CCN(c3nc4ccccc4c(=O)n3-c3ccc(Cl)cc3)CC2)c1	78%
CCCC(=O)NCC(c1ccc2c(c1)OCO2)N1CCN(c2ccccc2)CC1 (stereo not drawn)	92%
COc1cccc(OCc2nc3ccccc3n2CCOc2ccccc2C)c1	55%
Cc1cccc(NC(=O)c2sc3cccc(Cl)c3c2Cl)c1	6% (active)
COC(=O)C1=C(C)Nc2nc3ccccc3n2C1c1ccccc1 (stereo not drawn)	91%
CC1=C(C(=O)Nc2ccccc2)C(c2ccc[nH]2)n2ncnc2N1 (stereo not drawn)	-3% (active)
O=C(Cc1ccc(Cl)cc1)NCCc1csc2nc(-c3ccccc3F)nn12	69%
O=C(Nc1ccc(F)cc1F)c1cccc2c1C(=O)N(C1CCCCC1)C2	94%
COCc1[nH]nc2c1C(c1ccccc1C(F)(F)F)C(C#N)=C(N)O2 (stereo not drawn)	114%
COc1cc2ccccc2cc1C(=O)Nc1ccc2oc(-c3ccc(F)cc3)nc2c1	81%
S=c1nc(CNc2ccccc2)[nH][nH]1	95%
Cc1cccc(C(=O)Nc2ccc(OCc3cc(=O)n4ccc(C)cc4n3)cc2)c1	55%
COc1cccc(N2CCN(C(=O)c3cnc4c(-c5ccccc5)c(C)nn4c3C)CC2)c1	76%
CC(C)c1ccc(NC(=O)CN2C(=O)CSc3ccc(S(=O)(=O)N4CCCC4)cc32)cc1	91%
COC(=O)c1ccc(CSc2nc3c([nH]c4ccccc43)c(=O)n2-c2ccc(Cl)cc2)o1	121%
CN1/C(=C2/SC(=O)N(Cc3ccccc3)C2=O)Sc2ccccc21	118%
